Inconclusive results are not listed. Activity calls are given as the source filed them. Unless noted, calls follow the shape of the dose curve; as a rule, active = well fitted curve in the direction sought with a large enough effect in the repeat runs; inconclusive = weak or mixed curves; inactive = no such curve, though single readings can be large; an effect the other way counts as inactive or inconclusive.
Columns and labels:
[1] = qHTS assay to identify aromatase inhibitors - cell viability counter screen (AID 743084);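 also: cells stimulated with testosterone during compound exposure; nearly all actives have a fitted effect of over 55% in size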
[2] = target: Aryl hydrocarbon receptor (Homo sapiens) (UniProt P35869); assay: qHTS assay to identify small molecule that activate the aryl hydrocarbon receptor (AhR) signaling pathway (AID 743085);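 also: HG2L7.5c1 human HepG2 liver cells with stably integrated DRE-driven firefly reporter; series mostly up to about 70 µM; nearly all actives have a fitted effect of over 15% in size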
Chain of Aryl hydrocarbon receptor (Homo sapiens) (P35869 whole entry, looked up): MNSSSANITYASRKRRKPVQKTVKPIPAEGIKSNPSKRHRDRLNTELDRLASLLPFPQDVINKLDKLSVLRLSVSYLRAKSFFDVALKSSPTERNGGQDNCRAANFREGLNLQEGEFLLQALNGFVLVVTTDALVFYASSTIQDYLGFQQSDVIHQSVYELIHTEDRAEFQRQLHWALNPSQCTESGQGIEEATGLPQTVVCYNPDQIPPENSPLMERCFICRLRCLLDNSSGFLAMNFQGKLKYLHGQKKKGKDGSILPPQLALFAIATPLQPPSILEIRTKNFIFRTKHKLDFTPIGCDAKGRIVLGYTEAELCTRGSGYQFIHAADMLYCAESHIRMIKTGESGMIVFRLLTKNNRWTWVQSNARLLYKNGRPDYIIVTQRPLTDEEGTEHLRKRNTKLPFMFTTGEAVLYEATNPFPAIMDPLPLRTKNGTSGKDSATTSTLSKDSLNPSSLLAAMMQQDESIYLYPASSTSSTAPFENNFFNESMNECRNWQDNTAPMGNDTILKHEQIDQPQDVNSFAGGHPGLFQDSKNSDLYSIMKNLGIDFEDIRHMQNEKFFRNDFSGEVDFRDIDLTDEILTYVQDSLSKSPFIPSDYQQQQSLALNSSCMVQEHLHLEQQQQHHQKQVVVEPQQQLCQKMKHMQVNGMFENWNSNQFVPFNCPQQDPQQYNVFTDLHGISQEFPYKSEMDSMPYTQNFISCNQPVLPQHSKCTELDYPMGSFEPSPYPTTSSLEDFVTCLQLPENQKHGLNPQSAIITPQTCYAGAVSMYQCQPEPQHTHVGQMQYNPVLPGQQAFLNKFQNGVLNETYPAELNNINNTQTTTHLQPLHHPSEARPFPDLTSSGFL
Summary of the method: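 Stably transfected human liver carcinoma cells (HG2L7.5c1; 20 DRE-firefly luciferase) were incubated 5 h, dosed, and kept 24 h at 37C. Agonism was scored from increased luciferase luminescence.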

[3] = qHTS assay to identify small molecule that activate the aryl hydrocarbon receptor (AhR) signaling pathway - cell viability counter screen (AID 743086);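 also: HepG2 liver cells carrying the AhR DRE luciferase reporter; series mostly up to about 70 µM; nearly all actives have a fitted effect of over 45% in size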
Summary of the method: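 Cytotoxicity counter screen: CellTiter-Fluor signal (30 min, 37 C) in 4000 HepG2 cells/well carrying the DRE-luciferase reporter, following 24 h compound exposure at 37 C.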

[4] = target: Peroxisome proliferator-activated receptor gamma (Homo sapiens) (UniProt P37231); assay: qHTS assay to identify small molecule agonists of the peroxisome proliferator-activated receptor gamma (PPARg) signaling pathway (AID 743094; active = well fitted activation curve with a large enough effect in the signal ratio in the repeat runs, not every such curve was filed as active; the % refers to the signal ratio)
Chain of Peroxisome proliferator-activated receptor gamma (Homo sapiens) (P37231 whole entry, looked up): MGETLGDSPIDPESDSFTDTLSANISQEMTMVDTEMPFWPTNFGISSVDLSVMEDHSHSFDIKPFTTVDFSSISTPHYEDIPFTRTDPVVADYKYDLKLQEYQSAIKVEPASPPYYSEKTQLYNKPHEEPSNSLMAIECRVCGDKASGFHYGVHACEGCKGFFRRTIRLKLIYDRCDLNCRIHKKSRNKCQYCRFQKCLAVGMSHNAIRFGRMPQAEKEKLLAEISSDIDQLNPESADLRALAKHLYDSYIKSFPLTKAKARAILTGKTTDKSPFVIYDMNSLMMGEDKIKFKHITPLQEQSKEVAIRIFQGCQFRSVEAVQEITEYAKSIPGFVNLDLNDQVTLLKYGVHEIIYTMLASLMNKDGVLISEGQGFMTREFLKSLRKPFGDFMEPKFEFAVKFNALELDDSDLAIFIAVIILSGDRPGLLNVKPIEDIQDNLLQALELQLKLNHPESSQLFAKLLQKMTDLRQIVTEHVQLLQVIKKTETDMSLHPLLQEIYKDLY
Summary of the method: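 Quantitative HTS agonist mode: stable HEK293H line with UAS-beta-lactamase reporter under PPARg control, 17 h compound exposure at 37C, fluorescence after 1 h FRET substrate loading at room temperature.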

[5] = qHTS assay for small molecule agonists of the antioxidant response element (ARE) signaling pathway (AID 743202; active = well fitted activation curve with a large enough effect in the signal ratio in the repeat runs, not every such curve was filed as active; the % refers to the signal ratio)
Summary of the method: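 Quantitative high-throughput format in HepG2 cells bearing an integrated ARE-beta-lactamase reporter. Compound exposure lasted 16 h at 37 C, and fluorescence was read 2 h after adding LiveBLAzer B/G substrate at room temperature.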

[6] = qHTS assay for small molecule agonists of the antioxidant response element (ARE) signaling pathway - cell viability counter screen (AID 743203; calls by dose curve; also: nearly all actives have a fitted effect of over 55% in size)
Summary of the method: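 Seeded at 2,000 cells/well, ARE-bla HepG2 cells were incubated 5 hrs before compound addition. After 16 hrs of treatment at 37C with 5% CO2, CellTiter-Glo reagent was added and luminescence read 30 min later.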

[7] = qHTS assay for small molecule activators of the heat shock response signaling pathway - cell viability counter screen (AID 743209); also: nearly all actives have a fitted effect of over 50% in size
Summary of the method: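 First, HSE-bla HeLa cells were seeded at 1500 cells/well and kept overnight at 37 C. Next, compounds were pinned in and incubated 5 h. After the FRET substrate step, CellTiter-Glo was added and luminescence read 30 min later.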

[8] = qHTS assay for small molecule activators of the heat shock response signaling pathway (AID 743210; active = well fitted activation curve with a large enough effect in the signal ratio in the repeat runs, with a control signal flat, not every such curve was filed as active; the % refers to the signal ratio;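 also: HeLa cells with beta-lactamase reporter driven by heat shock elements; series mostly up to about 63 µM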)
Summary of the method: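 HeLa HSE-bla cells, overnight plating; cpd in DMSO 5 h, 37 C; LiveBLAzer B/G FRET substrate 2.5 h RT; fluorescence intensity read.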

[9] = qHTS assay to identify small molecule agonists of the peroxisome proliferator-activated receptor delta (PPARd) signaling pathway - cell viability counter screen (AID 743211); also: nearly all actives have a fitted effect of over 55% in size
Summary of the method: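 In the same wells used for beta-lactamase reporter measurement, cytotoxicity is scored by CellTiter-Glo. HEK293H PPARd-bla cells receive compound for 17 h at 37C following a 5 h settling period.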

[10] = target: Peroxisome proliferator-activated receptor delta (Homo sapiens) (UniProt Q03181); assay: qHTS assay to identify small molecule agonists of the peroxisome proliferator-activated receptor delta (PPARd) signaling pathway (AID 743212; calls by dose curve)
Chain of Peroxisome proliferator-activated receptor delta (Homo sapiens) (Q03181 whole entry, looked up): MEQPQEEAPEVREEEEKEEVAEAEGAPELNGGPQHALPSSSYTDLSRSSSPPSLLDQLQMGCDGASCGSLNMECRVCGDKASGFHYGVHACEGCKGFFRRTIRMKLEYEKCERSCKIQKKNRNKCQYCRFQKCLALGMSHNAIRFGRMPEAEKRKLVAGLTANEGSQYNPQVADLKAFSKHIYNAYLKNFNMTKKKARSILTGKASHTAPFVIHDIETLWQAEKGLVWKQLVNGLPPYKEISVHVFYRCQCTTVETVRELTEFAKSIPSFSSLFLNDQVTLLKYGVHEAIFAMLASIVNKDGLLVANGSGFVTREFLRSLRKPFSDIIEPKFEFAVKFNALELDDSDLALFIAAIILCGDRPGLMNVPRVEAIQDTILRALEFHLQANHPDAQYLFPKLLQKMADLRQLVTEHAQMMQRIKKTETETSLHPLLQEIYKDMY
Summary of the method: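 HEK293H PPARd-bla cells; 5 h preincubation 37 C/5% CO2; compound (DMSO) 37 C; LiveBLAzer B/G FRET substrate 2 h RT; fluorescence intensity.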

[11] = qHTS assay to identify small molecule antagonists of the peroxisome proliferator-activated receptor delta (PPARd) signaling pathway - cell viability counter screen (AID 743213); also: nearly all actives have a fitted effect of over 50% in size
Summary of the method: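 CellTiter-Glo was added to PPARd-bla HEK293H wells following 17 h compound treatment in the presence of 300 nM L165041. Luminescence was recorded after 30 min at room temperature.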

[12] = target: Peroxisome proliferator-activated receptor delta (Homo sapiens) (UniProt Q03181); assay: qHTS assay to identify small molecule antagonists of the peroxisome proliferator-activated receptor delta (PPARd) signaling pathway (AID 743215; active = well fitted inhibition curve with a large enough effect in the signal ratio in the repeat runs, not every such curve was filed as active; the % refers to the signal ratio;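 also: cells stimulated with agonist L165041 at 300 nM final during compound exposure; series mostly up to about 62 µM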)
Summary of the method: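 Inhibition of L165041-driven (300 nM final) PPARd signaling is scored in HEK293H UAS-bla cells. Exposure lasts 17 h at 37 C; beta-lactamase activity is then read by FRET substrate fluorescence after 2 h at room temperature.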

[13] = target: Bile acid receptor (Homo sapiens) (UniProt Q96RI1); assay: qHTS assay to identify small molecule antagonists of the farnesoid-X-receptor (FXR) signaling pathway (AID 743217; active = well fitted inhibition curve with a large enough effect in the signal ratio in the repeat runs, not every such curve was filed as active; the % refers to the signal ratio)
Chain of Bile acid receptor (Homo sapiens) (Q96RI1 whole entry, looked up): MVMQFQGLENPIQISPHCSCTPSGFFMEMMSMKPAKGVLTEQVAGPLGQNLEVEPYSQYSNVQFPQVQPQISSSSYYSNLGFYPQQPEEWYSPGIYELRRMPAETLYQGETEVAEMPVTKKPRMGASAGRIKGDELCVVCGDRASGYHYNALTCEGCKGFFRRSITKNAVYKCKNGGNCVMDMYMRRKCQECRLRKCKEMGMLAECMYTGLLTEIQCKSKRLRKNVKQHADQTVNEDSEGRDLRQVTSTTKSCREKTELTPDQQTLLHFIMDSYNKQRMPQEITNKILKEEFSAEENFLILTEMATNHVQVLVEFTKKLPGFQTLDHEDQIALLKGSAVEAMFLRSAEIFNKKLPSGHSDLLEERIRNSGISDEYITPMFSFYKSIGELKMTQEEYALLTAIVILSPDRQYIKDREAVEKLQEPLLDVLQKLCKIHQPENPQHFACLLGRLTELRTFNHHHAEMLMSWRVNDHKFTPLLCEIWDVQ
Summary of the method: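 Antagonist mode against 50 uM (final) chenodeoxycholic acid stimulation in FXR-bla HEK 293T cells, 16 h at 37 °C. Inhibition detected as reduced beta-lactamase activity via LiveBLAzer B/G FRET fluorescence after 2 h at room temperature.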

[14] = qHTS assay to identify small molecule agonists of the farnesoid-X-receptor (FXR) signaling pathway - cell viability counter screen (AID 743218); also: nearly all actives have a fitted effect of over 45% in size
Summary of the method: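 Cytotoxicity counter-screen run in parallel, same wells: FXR-UAS-bla HEK 293T cells dosed 16 h at 37 C, viability read by CellTiter-Glo luminescence after 30 min at room temperature.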

[15] = target: Bile acid receptor (Homo sapiens) (UniProt Q96RI1); assay: qHTS assay to identify small molecule agonists of the farnesoid-X-receptor (FXR) signaling pathway (AID 743220; active = well fitted activation curve with a large enough effect in the signal ratio in the repeat runs, not every such curve was filed as active; the % refers to the signal ratio)
Summary of the method: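 Beta-lactamase reporter under UAS control in GeneBLAzer FXR HEK 293T cells (5000/well) measured with LiveBLAzer FRET substrate after 2 h at room temperature. Compound exposure lasted 16 h at 37C.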

[16] = qHTS assay to identify small molecule antagonists of the farnesoid-X-receptor (FXR) signaling pathway - cell viability counter screen (AID 743221; active = well fitted cell-killing curve with a large enough effect in the repeat runs, not every such curve was filed as active; also: nearly all actives have a fitted effect of over 50% in size)
Summary of the method: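 Here viability was scored by luminescence after CellTiter-Glo addition to wells already read for beta-lactamase. Prior treatment: compound plus CDCA (50 uM final), 16 h, 37 C, HEK 293T FXR-bla cells.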

[17] = qHTS assay to identify small molecule antagonists of the peroxisome proliferator-activated receptor gamma (PPARg) signaling pathway - cell viability counter screen (AID 743194); conditions: Potency: co-treated with 50 nM rosiglitazone; also: nearly all actives have a fitted effect of over 55% in size
Summary of the method: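 Viability was measured as CellTiter-Glo luminescence in GeneBLAzer PPARg UAS-bla HEK293H cells. These cells had been exposed 17 h at 37 C to compounds together with rosiglitazone at 50 nM final, with the beta-lactamase readout taken in the same wells.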

[18] = target: Vitamin D3 receptor (Homo sapiens) (UniProt P11473); assay: qHTS assay to identify small molecule antagonists of the vitamin D receptor (VDR) signaling pathway (AID 743223; active = well fitted inhibition curve with a large enough effect in the signal ratio in the repeat runs, not every such curve was filed as active; the % refers to the signal ratio)
Chain of Vitamin D3 receptor (Homo sapiens) (P11473 whole entry, looked up): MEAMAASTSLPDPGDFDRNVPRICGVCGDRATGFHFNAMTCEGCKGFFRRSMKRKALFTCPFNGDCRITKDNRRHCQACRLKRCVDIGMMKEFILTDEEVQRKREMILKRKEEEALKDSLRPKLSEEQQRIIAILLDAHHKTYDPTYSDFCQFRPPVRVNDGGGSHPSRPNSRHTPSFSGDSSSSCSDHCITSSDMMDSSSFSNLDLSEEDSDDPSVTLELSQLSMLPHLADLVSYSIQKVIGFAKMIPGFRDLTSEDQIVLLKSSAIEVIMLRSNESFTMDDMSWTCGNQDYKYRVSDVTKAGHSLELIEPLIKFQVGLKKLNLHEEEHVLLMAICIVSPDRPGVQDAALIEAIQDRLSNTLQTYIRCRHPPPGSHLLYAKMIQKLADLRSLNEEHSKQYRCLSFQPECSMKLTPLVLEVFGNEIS
Summary of the method: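 Inhibition of agonist-driven VDR signalling is scored in VDR-bla cells: 3 nM final 1alpha,25-dihydroxyvitamin D3 plus compound, 16 h at 37C, then beta-lactamase detection by FRET substrate fluorescence after 2 h.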

[19] = target: Vitamin D3 receptor (Homo sapiens) (UniProt P11473); assay: qHTS assay to identify small molecule agonists of the vitamin D receptor (VDR) signaling pathway (AID 743222; calls by dose curve)
Summary of the method: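 Quantitative HTS agonist-mode screen: compounds in DMSO were pin-transferred onto VDR-bla cells and incubated 16 h at 37C, 5% CO2. Reporter activity was detected with LiveBLAzer B/G FRET substrate after 2 h at room temperature.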

[20] = target: Peroxisome proliferator-activated receptor gamma (Homo sapiens) (UniProt P37231); assay: qHTS assay to identify small molecule antagonists of the peroxisome proliferator-activated receptor gamma (PPARg) signaling pathway (AID 743191; calls by dose curve; also: series mostly up to about 63 µM; nearly all actives have a fitted effect of over 30% in size)
Summary of the method: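 Beta-lactamase reporter under UAS control in HEK293H PPARg-bla cells; compound treatment 17 h at 37C. Read-out: fluorescence intensity after 1 h room-temperature incubation with LiveBLAzer B/G FRET substrate.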

Measured: Potency

Cc1cc(OC(=O)N(C)C)nn1C(=O)N(C)C
not listed: [17] | [18] | [19] | [20]
inactive: all other assays above

C[C@]12C=CC(=O)C=C1CC[C@@H]1[C@@H]2CC[C@@]2(C)[C@H]1CC[C@]2(C)O
not listed: [5] | [10] | [11] | [12] | [13] | [15] | [19] | [20]
inactive: all other assays above

CC(C)[C@]12CC(=O)[C@H](C)[C@H]1C2
not listed: [10] | [11] | [16] | [20]
inactive: all other assays above

O=C(Cl)OCc1ccccc1
inactive: [1] | [2] | [3] | [4] | [17] | [5] | [6] | [7] | [9] | [11] | [14]

COC1=CC(=O)O[C@@H](/C=C/c2ccccc2)C1
not listed: [5] | [11] | [20]
inactive: all other assays above

O=C(NC(=O)c1c(F)cccc1F)Nc1cc(Cl)c(F)c(Cl)c1F
not listed: [5] | [13] | [15] | [20]
inactive: all other assays above

[P]#[In]
not listed: [10] | [13] | [15] | [17] | [18] | [20]
inactive: all other assays above

NCCOS(=O)(=O)O
not listed: [4]
inactive: all other assays above

CCCCOC(C)=O
not listed: [8] | [10] | [18] | [19] | [20]
inactive: all other assays above

Source: PubChem BioAssay (Tox21)
